# Experiments:
# Test in all cases: yeast three-hybrid, YBZ-1, SC-Leu-His + 0.5 mM 3-AT, 4 days
# Conditions in all cases: tags: N-Gal4 AD-HA kept; label: inside an RPR1-promoter hybrid RNA with tandem MS2 sites; ssRNA
# PUM1 PUF domain R5-RKC = PUM1 PUF domain R5-RKC (Homo sapiens, UniProt Q14671 828-1176, C1007R;R1008K;Q1011C)
# Procedure, shortened: (§1)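 The interaction score is the log change in how often each variant appears, from input to selection. Frequencies came from PCR-amplified, Illumina-sequenced repeat regions of Pumilio-1 PUF domain libraries grown in strain YBZ-1 (LexA–MS2 coat fusion, HIS3 reporter) alongside matching RNA elements. Input plates were SC-Leu and selection plates were SC-Leu-His + 0.5 mM 3-AT, each for four days, and the log2 calculation used a pseudocount of 1 where a variant was absent.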
# PUM1 PUF domain R5-SSR = PUM1 PUF domain R5-SSR (Homo sapiens, UniProt Q14671 828-1176, C1007S;R1008S;Q1011R)
# Procedure, shortened: as §1
# PUM1 PUF domain R5-KCL = PUM1 PUF domain R5-KCL (Homo sapiens, UniProt Q14671 828-1176, C1007K;R1008C;Q1011L)
# Procedure, shortened: as §1
# PUM1 PUF domain R5-SPR = PUM1 PUF domain R5-SPR (Homo sapiens, UniProt Q14671 828-1176, C1007S;R1008P;Q1011R)
# Procedure, shortened: as §1
# PUM1 PUF domain R7-RVM = PUM1 PUF domain R7-RVM (Homo sapiens, UniProt Q14671 828-1176, S1079R;N1080V;E1083M)
# Procedure, shortened: as §1
# PUM1 PUF domain R7-KSG = PUM1 PUF domain R7-KSG (Homo sapiens, UniProt Q14671 828-1176, S1079K;N1080S;E1083G)
# Procedure, shortened: as §1
# PUM1 PUF domain R3-TFF = PUM1 PUF domain R3-TFF (Homo sapiens, UniProt Q14671 828-1176, C935T;R936F;Q939F)
# Procedure, shortened: as §1
# PUM1 PUF domain R4-RFP = PUM1 PUF domain R4-RFP (Homo sapiens, UniProt Q14671 828-1176, N971R;H972F;Q975P)
# Procedure, shortened: as §1
# PUM1 PUF domain R6-FRS = molecular target: T1, PUM1 PUF domain R6-FRS (Homo sapiens, UniProt Q14671 828-1176, N1043F;Y1044R;Q1047S)
# T1 sequence: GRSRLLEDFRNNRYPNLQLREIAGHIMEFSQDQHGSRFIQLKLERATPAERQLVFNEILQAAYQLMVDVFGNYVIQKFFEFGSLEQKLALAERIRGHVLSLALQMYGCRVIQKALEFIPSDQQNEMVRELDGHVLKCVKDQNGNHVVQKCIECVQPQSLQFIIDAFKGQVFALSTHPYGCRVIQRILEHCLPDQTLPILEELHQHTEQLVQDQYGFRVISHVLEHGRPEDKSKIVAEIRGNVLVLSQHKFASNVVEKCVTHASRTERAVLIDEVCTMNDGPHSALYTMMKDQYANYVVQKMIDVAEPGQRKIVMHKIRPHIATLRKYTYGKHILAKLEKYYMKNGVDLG
# Procedure, shortened: as §1
# PUM1 PUF domain R5-MYR = PUM1 PUF domain R5-MYR (Homo sapiens, UniProt Q14671 828-1176, C1007M;R1008Y;Q1011R)
# Procedure, shortened: as §1
# PUM1 PUF domain R2-EWV = PUM1 PUF domain R2-EWV (Homo sapiens, UniProt Q14671 828-1176, N899E;Y900W;Q903V)
# Procedure, shortened: as §1
# PUM1 PUF domain R2-EWL = PUM1 PUF domain R2-EWL (Homo sapiens, UniProt Q14671 828-1176, N899E;Y900W;Q903L)
# Procedure, shortened: as §1
# PUM1 PUF domain R1-VTW = PUM1 PUF domain R1-VTW (Homo sapiens, UniProt Q14671 828-1176, S863V;R864T;Q867W)
# Procedure, shortened: as §1
# PUM1 PUF domain R5-MKC = PUM1 PUF domain R5-MKC (Homo sapiens, UniProt Q14671 828-1176, C1007M;R1008K;Q1011C)
# Procedure, shortened: as §1
# PUM1 PUF domain R3-FCM = PUM1 PUF domain R3-FCM (Homo sapiens, UniProt Q14671 828-1176, C935F;R936C;Q939M)
# Procedure, shortened: as §1
sequence,measurement,setting,value
GGCUAGAACUAGUGGAUCCCCCGGCGCCCGGCGGCUCGAGCCCGGGUAAGUGUCAAUAGUCUGCAUGCCGCCGGGCGCCAUGCCUGCAGGUCGACUCUAGAAAACAUG,binding signal,PUM1 PUF domain R5-RKC,3.84 log2 enrichment (interaction score)
same,binding signal,PUM1 PUF domain R5-SSR,6.53 log2 enrichment (interaction score)
same,binding signal,PUM1 PUF domain R5-KCL,3.63 log2 enrichment (interaction score)
same,binding signal,PUM1 PUF domain R5-SPR,5.38 log2 enrichment (interaction score)
GGCUAGAACUAGUGGAUCCCCCGGCGCCCGGCGGCUCGAGCCCGGGUAAGUUUAAAUAGUCUGCAUGCCGCCGGGCGCCAUGCCUGCAGGUCGACUCUAGAAAACAUG,binding signal,PUM1 PUF domain R7-RVM,2.72 log2 enrichment (interaction score)
same,binding signal,PUM1 PUF domain R7-KSG,2.37 log2 enrichment (interaction score)
GGCUAGAACUAGUGGAUCCCCCGGCGCCCGGCGGCUCGAGCCCGGGUAAGUGUAAAUAGUCUGCAUGCCGCCGGGCGCCAUGCCUGCAGGUCGACUCUAGAAAACAUG,binding signal,PUM1 PUF domain R3-TFF,6.12 log2 enrichment (interaction score)
same,binding signal,PUM1 PUF domain R4-RFP,6.66 log2 enrichment (interaction score)
same,binding signal,PUM1 PUF domain R5-KCL,2.45 log2 enrichment (interaction score)
same,binding signal,PUM1 PUF domain R6-FRS,2.9 log2 enrichment (interaction score)
same,binding signal,PUM1 PUF domain R5-MYR,2.55 log2 enrichment (interaction score)
GGCUAGAACUAGUGGAUCCCCCGGCGCCCGGCGGCUCGAGCCCGGGUAAGUGUAAUUAGUCUGCAUGCCGCCGGGCGCCAUGCCUGCAGGUCGACUCUAGAAAACAUG,binding signal,PUM1 PUF domain R3-TFF,1.36 log2 enrichment (interaction score)
GGCUAGAACUAGUGGAUCCCCCGGCGCCCGGCGGCUCGAGCCCGGGUAAGUGUAAAGAGUCUGCAUGCCGCCGGGCGCCAUGCCUGCAGGUCGACUCUAGAAAACAUG,binding signal,PUM1 PUF domain R2-EWV,2.77 log2 enrichment (interaction score)
GGCUAGAACUAGUGGAUCCCCCGGCGCCCGGCGGCUCGAGCCCGGGUAAGUGUAAAAAGUCUGCAUGCCGCCGGGCGCCAUGCCUGCAGGUCGACUCUAGAAAACAUG,binding signal,PUM1 PUF domain R2-EWV,5.9 log2 enrichment (interaction score)
same,binding signal,PUM1 PUF domain R2-EWL,6.51 log2 enrichment (interaction score)
GGCUAGAACUAGUGGAUCCCCCGGCGCCCGGCGGCUCGAGCCCGGGUAAGUGUAAAUUGUCUGCAUGCCGCCGGGCGCCAUGCCUGCAGGUCGACUCUAGAAAACAUG,binding signal,PUM1 PUF domain R1-VTW,3.57 log2 enrichment (interaction score)
GGCUAGAACUAGUGGAUCCCCCGGCGCCCGGCGGCUCGAGCCCGGGUAAGUCUAAAUAGUCUGCAUGCCGCCGGGCGCCAUGCCUGCAGGUCGACUCUAGAAAACAUG,binding signal,PUM1 PUF domain R7-KSG,0.94 log2 enrichment (interaction score)
GGCUAGAACUAGUGGAUCCCCCGGCGCCCGGCGGCUCGAGCCCGGGUAAGUGUUAAUAGUCUGCAUGCCGCCGGGCGCCAUGCCUGCAGGUCGACUCUAGAAAACAUG,binding signal,PUM1 PUF domain R5-MKC,2.53 log2 enrichment (interaction score)
GGCUAGAACUAGUGGAUCCCCCGGCGCCCGGCGGCUCGAGCCCGGGUAAGUGUAUAUAGUCUGCAUGCCGCCGGGCGCCAUGCCUGCAGGUCGACUCUAGAAAACAUG,binding signal,PUM1 PUF domain R4-RFP,3.26 log2 enrichment (interaction score)
GGCUAGAACUAGUGGAUCCCCCGGCGCCCGGCGGCUCGAGCCCGGGUAAGUGUAAGUAGUCUGCAUGCCGCCGGGCGCCAUGCCUGCAGGUCGACUCUAGAAAACAUG,binding signal,PUM1 PUF domain R3-FCM,4.3 log2 enrichment (interaction score)
